In all, about 33,000 sequences were measured (“E-score (-0.5 to 0.5)”: median about -0.035, highest 2% from about 0.34 on). Many of the other results were omitted from the sample, so the highest values are more common in it than they were.
Molecular target: T1, Mot3 (UniProt P54785)
T1 sequence: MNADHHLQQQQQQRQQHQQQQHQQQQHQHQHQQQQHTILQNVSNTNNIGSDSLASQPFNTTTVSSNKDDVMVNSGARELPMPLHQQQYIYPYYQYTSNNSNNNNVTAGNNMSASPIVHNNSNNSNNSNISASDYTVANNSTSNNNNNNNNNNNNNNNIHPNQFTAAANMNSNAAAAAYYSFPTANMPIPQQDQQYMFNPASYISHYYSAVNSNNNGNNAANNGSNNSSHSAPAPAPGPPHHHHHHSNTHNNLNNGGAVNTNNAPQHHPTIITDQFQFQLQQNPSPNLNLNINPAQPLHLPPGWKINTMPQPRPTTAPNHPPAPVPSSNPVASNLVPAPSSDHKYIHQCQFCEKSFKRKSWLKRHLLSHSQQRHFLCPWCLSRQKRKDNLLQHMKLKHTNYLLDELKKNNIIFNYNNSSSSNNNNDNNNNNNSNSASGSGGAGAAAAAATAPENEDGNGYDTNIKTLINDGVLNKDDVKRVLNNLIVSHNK
Test: PBM E-score (8-mer binding enrichment) (E-score (-0.5 to 0.5)); higher = stronger / more preferred TF binding
Conditions: protein concentration: 200 nM; construct: GST-full length
Protocol: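 Universal 'all 10-mer' protein binding microarrays (Agilent AMADID 015681) probed with GST-tagged S. cerevisiae TFs (full-length or DBD) made by in vitro transcription/translation (PURExpress), about 100-200 nM. Bound TF was detected with fluorescent anti-GST. Each ungapped 8-mer (which stands for itself and its reverse complement) is scored by the PBM enrichment score (E-score), a modified Wilcoxon-Mann-Whitney statistic from -0.5 to +0.5, computed with the Universal PBM Analysis Suite. Scale: above 0.35 generally sequence-specific binding.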

Sequence | PBM E-score
CGGTACCG | -0.156
CGTGTAAC | 0.351
CAATACAC | 0.331
GGGCAAAA | 0.0722
ACAACGTG | 0.114
GAAATTTA | 0.165
CTTGTGTA | 0.333
CCTTCAAC | 0.247
GCAAGGAA | 0.211
GTTCGCCA | -0.103
CTTGTAAC | 0.281
ACCTTGTA | 0.338
GTACACGA | 0.327
CGAAGGAC | -0.03
CACGCGCC | 0.181
CGCCCCCG | -0.351
TAATTAGA | 0.0891
CGCACCTC | -0.0771
ATTAAGGA | 0.0441
AAGGAACT | 0.416
AGTGCCTA | 0.484
AGTTTACA | 0.363
ATCTACAT | 0.349
ACGTTCCG | -0.144

Sequence | PBM E-score
CGTGTTTA | 0.346
GCCAGGCA | 0.436
CGAGCGCC | -0.0813
CCTAGGCC | -0.0992
AGAAGGAT | 0.0925
TACGCGAA | 0.221
CTGTTTTA | 0.0859
CAGAAAAA | 0.0512
CGGCTTCA | -0.131
AAGCACCT | 0.0273
ACCAGGCC | -0.0646
ATGCCTAC | 0.424
CGGCACGA | 0.00099
ACCTAAGC | 0.0128
AGAGCACC | -0.233
ATTTCCTA | 0.371
ATTAACAC | 0.384
TACACGAA | 0.359
AAGTACAT | 0.265
CCTTGTAC | 0.272
AGTTCTCG | -0.137
GGATGTAA | 0.295
CGCCACCC | -0.0907
GCAAGGCC | -0.0626

Sequence | PBM E-score
CTTAGCCC | -0.079
ATGAACGG | 0.0117
CATGTAAA | 0.436
ATTGCCTC | 0.331
AAAGCACC | -0.0982
AGAGTTCC | -0.135
ACGTTAAA | 0.3
CGACAGTA | -0.196
CGTGTGTA | 0.349
GCAAAAAA | 0.203
CATGTTGC | 0.297
GTAGGAGA | -0.184
CATGTTAG | 0.332
CACCTACA | 0.227
CGCAGGAA | 0.356
AGAGGCGA | -0.227
GATGTAGA | 0.195
CAAGCGTC | -0.0912
CTGCAGGA | 0.291
ACACGCTA | 0.356
AACCATTA | 0.117
CAGACAAC | 0.00587
ACTGTAAA | 0.191
ATACACGG | 0.375

Sequence | PBM E-score
CCAGCTTC | -0.187
CATAGAAC | -0.0217
GACAGAAA | 0.0469
CGGCAATC | -0.109
GACTGTGA | -0.0263
ACCTGGGA | -0.0112
ATGACCAG | 0.199
AATCGACA | 0.201
GTCTACAC | 0.275
CTAACCCA | -0.0185
AACAACAC | 0.349
TGGTACAA | 0.0168
ACCAGGCT | -0.06
CTACACAG | 0.348
CAACACGC | 0.322
GTTGCTTA | 0.0798
GCTACAGC | -0.167
GACAGGCA | 0.483
AAGCCCTG | -0.0744
AAGAGAAC | 0.0546
GACAGGCC | -0.139
CCAGGAGA | -0.238

From the supplement of paper PMC3334620
